Out of some 320,000 compounds screened, about 2,100 (0.66%) were called active. About 53% were inconclusive and are not listed. Calls follow the shape of the dose curve; as a rule, active = well fitted inhibition curve with a large enough effect in the signal ratio, with a control signal flat (not every such curve was filed as active); inconclusive = small, poorly fitted or top-dose-only effect, or effect the other way, or a change in a side signal; inactive = flat fitted curve, though single readings scatter; the % refers to the signal ratio. The entries come from a sample that favours actives as a whole.
Experiment: qHTS Assay for Lipid Storage Modulators in Drosophila S3 Cells;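 as to cell number change: cells counted by Cell Tracker Red CMTPX staining in the red channel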; as to lipid storage change, negative = inhibition: % is scaled to controls: 0 for no effect and ±100 for the full control effect
Conditions: BODIPY lipid droplet fluorescence, 18-24 h, cells fed with added oleic acid; cell number change: measured here: cell count max response; series mostly up to 46.1 µM
Summary of the method: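 Drosophila S3 cells loaded with oleic acid (400 uM, as added) and compounds at several concentrations; lipid droplets imaged by 488-nm laser-scanning cytometry, 500–530 nm intensity and object ratio to cell channel. Percent activity normalized to 20 uM Triacsin C.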
Potency is read from the fitted curve at half-maximal effect.

| Structure (SMILES) | Potency | cell number change [%] | lipid storage change, negative = inhibition |
| --- | --- | --- | --- |
| CC(C)(C)c1ccc(C(=O)Nc2cccc3ncccc23)cc1 | 14.6 µM (active) |  |  |
| C=CCOc1ccccc1CN(C(=O)CCl)c1ccc2c(c1)OCO2 | 9.2 µM (active) | 10.9 |  |
| CCS(=O)(=O)Nc1cccc(-c2ccc3nnc(C)n3n2)c1 | inactive | -5.54 |  |
| COc1ccc(-c2cc(C)no2)cc1S(=O)(=O)N(C)c1ccc(C)cc1 | inactive | -26.4 |  |
| O=C(NCC1CC1)c1ccc2c(c1)S(=O)(=O)c1cc(Cl)ccc1C2=O | inactive | 7 |  |
| COc1ccc(C(=O)Nc2ccc(S(=O)(=O)N3CCCC3)cc2)c(OC)c1 | inactive | 7.48 |  |
| COc1cc(/C=C/C(=O)N2CCN(c3ccccn3)CC2)cc(OC)c1OC | 16.4 µM (active) | -26.3 |  |
| O=C(CC1C(=O)NCCN1Cc1ccc(-c2ccccc2)cc1)NCCOc1cccnc1 (stereo unspecified) | inactive | -0.0435 |  |
| Cc1ccc(CNC(=O)COc2cccc3c2OC(C)(C)C3)cc1 | 10.3 µM (active) |  |  |
| COc1ccc(CCNS(=O)(=O)c2c(C)[nH]c(C)c2C(=O)N2CCCCC2)cc1OC | inactive | -25.1 |  |
| CN(C)CCN(Cc1ccccc1)S(=O)(=O)c1ccc(-c2ccc(=O)[nH]n2)s1 | inactive |  |  |
| O=C(/C=C/c1cn(-c2ccccc2)nc1-c1cccnc1)N1CCCC1 | inactive | -19.7 |  |
| COc1ccc2c(c1)c(CC(=O)OC(C)C(=O)N(C)C)c(C)n2C(=O)c1ccc(Cl)cc1 (stereo unspecified) | 1.46 µM (active) | -15.8 |  |
| Cc1ccc(-n2c(C)cc(/C=N/NC(=O)c3ccncc3)c2C)cc1C | inactive |  |  |
| Cc1cc(C(c2nnnn2Cc2ccccc2)N2CCOCC2)c(C)n1-c1ccc2c(c1)OCO2 (stereo unspecified) | inactive | -6.63 |  |
| C=CCOc1ccc(-c2nc3c(c(=O)[nH]c(=O)n3CCC)n2CCCC)cc1 | 2.91 µM (active) | 22.5 |  |
| COc1ccc(-n2ncc(C(=O)NC3CC3)c2C2CCN(C(=O)OC(C)(C)C)CC2)cc1 | 9.2 µM (active) | -6.59 |  |
| CC(C)=CCN1CCN(Cc2cnc(N3CCOCC3)s2)CC1CCO (stereo unspecified) | 13 µM (active) | -26.5 |  |
| COc1ccc2[nH]cc(CCNC(=O)CCC3CCCCC3)c2c1 | 16.4 µM (active) | -11.7 |  |
| O=C1OCC(CO)(CO)N=C1NNc1ccccc1Cl | inactive |  |  |
| CCOc1ccc(N(CC(=O)NC2CCCC2)S(=O)(=O)c2ccccc2)cc1 | 2.59 µM (active) | -7.14 |  |
| Nc1nnc(SCc2ccccc2F)s1 | inactive | 16.1 |  |
| O=C(c1nc2ccc(Cl)cn2c1CN1CCCC(CO)C1)N1CCc2ccccc2C1 (stereo unspecified) | inactive | 10.9 |  |

| Structure (SMILES) | Potency | cell number change [%] | lipid storage change, negative = inhibition |
| --- | --- | --- | --- |
| O=C(Nc1ccccc1)C1C(c2ccccc2)C1(Cl)Cl (stereo unspecified) | inactive | -2.33 |  |
| COc1cc(C(=O)N2CCN(C3CCCCC3)CC2)cc(OC)c1OC | inactive | 26.9 |  |
| Cc1ccc(N(CC(O)CN2CCCCC2)S(=O)(=O)c2ccccc2)cc1 (stereo unspecified) | inactive | -15.7 |  |
| Oc1cccc(N2Cc3ccccc3C2)c1 | inactive | -1.3 |  |
| Cc1cc(C)nc(OC(C(=O)O)C(OCc2ccccc2)(c2ccccc2)c2ccccc2)n1 (stereo unspecified) | inactive | -6.47 |  |
| CCNC(=O)CSc1nc(-c2ccc(F)cc2)cs1 | inactive | 6.04 |  |
| CCOc1ccc(CNC(=O)C2Cc3cc(S(=O)(=O)N4CCCCC4)ccc3N2C(C)=O)cc1 (stereo unspecified) | inactive | 8.5 |  |
| CCOc1ccccc1C(=O)NN1C(=O)C2CCCCC2C1=O (stereo unspecified) | inactive | 2.53 |  |
| O=C(OCC(=O)N1CCOCC1)c1c(Cl)ccc(Cl)c1Cl | inactive |  |  |
| COc1ccc(C2C(C(=O)NCc3ccccn3)c3ccccc3C(=O)N2C)cc1OC (stereo unspecified) | inactive |  |  |
| O=C(CN1CCC(O)CC1)N1c2ccccc2C=Cc2ccccc21 | inactive | 5.26 |  |
| COC(=O)c1ccccc1NC(=O)CSc1nc(O)cc(=O)n1C1CCCC1 | inactive | 6.94 |  |
| CCN(CC)CCNc1nc2c(c(=O)n(C)c(=O)n2C)n1C/C=C(/C)Cl | inactive | -1.05 |  |
| O=C(NC1CCSC1=O)c1ccc(Oc2cccc(C(F)(F)F)c2)nc1 (stereo unspecified) | inactive | -7.23 |  |
| CCCn1c(=N)c(C(=O)NC2CCCC2)cc2c(=O)n3cccc(C)c3nc21 | inactive | -9.76 |  |
| CSCC(=O)N1CCCC(CO)(CCCc2ccccc2)C1 (stereo unspecified) | inactive | -13.7 |  |
| Cc1ccc(OCCn2cc(C(=O)O)c3ccccc32)cc1 | inactive | 6.58 |  |
| CCn1c(SCC(=O)c2ccccc2)nc2c(c1=O)SC(C)C2 (stereo unspecified) | inactive |  |  |
| N=c1c(C(=O)NCCN2CCOCC2)cc2c(=O)n3ccccc3nc2n1CCCN1CCOCC1 | 7.31 µM (active) | 8.12 |  |
| COc1ccc(N2CCN(C(=O)CSc3nnc4c5cc(C)ccc5n(C)c4n3)CC2)cc1 | inactive | 15.5 |  |
| CCc1ccc(S(=O)(=O)N(C(=O)c2ccncc2)c2ccc(OC(=O)c3ccncc3)cc2)cc1 | 18.4 µM (active) | -8 |  |
| O=C(Cc1ccccc1)NCc1n[nH]c(=S)n1-c1ccc(Br)cc1 | inactive | 12.1 |  |
| c1ccc(Cc2cc[n+](Cc3ccccn3)cc2)cc1 | inactive | 3.79 |  |

| Structure (SMILES) | Potency | cell number change [%] | lipid storage change, negative = inhibition |
| --- | --- | --- | --- |
| COc1ccc(Cl)cc1NC(=O)CCNC(=O)OCc1ccccc1 | 7.31 µM (active) | -13.6 |  |
| COC(=O)[C@@H](NC(=O)Nc1ccc(OC)cc1)C(C)C | inactive | -11.6 |  |
| Cn1c2ccccc2c(=O)c2cc(C#Cc3ccccn3)ccc21 | inactive | -13.6 |  |
| CCCNC(=O)Cn1c(=O)/c(=C\c2ccc(-c3cccc([N+](=O)[O-])c3)o2)s/c1=C\C(=O)C(C)(C)C | inactive | 0.916 |  |
| Cc1c(NC(=O)/C=C/c2ccc(S(=O)(=O)N3CCOCC3)cc2)c(=O)n(-c2ccccc2)n1C | inactive | 8.27 |  |
| COc1cc(/C=N/n2c(-c3cc(C)[nH]n3)n[nH]c2=S)ccc1O | inactive | 4.27 |  |
| CCC(c1nnc(SCC(=O)Nc2ccc(N3CCOCC3)cc2)n1Cc1ccccc1)N(C)C (stereo unspecified) | inactive |  |  |
| C[C@@H](NC(=O)c1nc[nH]c1C(=O)NCC(=O)OC(C)(C)C)c1ccccc1 | inactive | 2.99 |  |
| COc1ccc(C(c2nnnn2C(C)C)N2CCN(C(=O)c3ccco3)CC2)cc1 (stereo unspecified) | 0.0259 µM (active) | 10.1 |  |
| COC(=O)c1cc(C(=O)Nc2cccc(C)n2)cc([N+](=O)[O-])c1 | inactive |  |  |
| O=C(CN1C2CCCC1CC(NC(=O)c1ccco1)C2)Nc1ccccc1C(F)(F)F (stereo unspecified) | inactive | 1.61 |  |
| Cc1ccc(NS(=O)(=O)c2ccc(C(=O)NCc3ccccn3)cc2)cc1 | inactive | 0.232 |  |
| COc1ccc(Cl)cc1C(=O)Nc1ccccc1N1CCCCC1 | inactive | 5.02 |  |
| CCOc1ccc(C=NC23CN4CN(CN(C4)C2)C3)cc1 | inactive | 8.43 |  |
| OCCN(Cc1ccccc1)Cc1ccccc1F | inactive | -24.2 |  |
| Cc1nc2cc(NC(=O)C3COc4ccccc4O3)ccc2s1 (stereo unspecified) | inactive | 3.18 |  |
| COc1cccc(CN2CCNC(=O)C2CC(=O)NCc2cn3cccc(C)c3n2)c1OC (stereo unspecified) | inactive | -8.41 |  |
| CCOc1ccc(CCNC(=O)c2cccc(S(=O)(=O)N3CCN(C(C)=O)CC3)c2)cc1OCC | inactive | -4.38 |  |
| Cc1nn(Cc2ccc(C(=O)n3cccn3)o2)c(C)c1Br | inactive | -2.33 |  |
| Cc1cc(C)cc(NC(=O)c2ccc([N+](=O)[O-])o2)c1 | inactive | -11.8 |  |
| CCN(CC(=O)Nc1ccc(NC(C)=O)cc1)C(=O)CSc1ncnc2sc(C)c(C)c12 | inactive |  |  |
| O=C(CCN1C(=O)/C(=C/c2cccs2)SC1=S)Nc1ccc(C(=O)O)c(O)c1 | inactive | -26.8 |  |
| CCOc1cccc(/C(O)=C2/C(=O)C(=O)N(CCOC)C2c2ccco2)c1 (stereo unspecified) | inactive | 3.12 |  |

| Structure (SMILES) | Potency | cell number change [%] | lipid storage change, negative = inhibition |
| --- | --- | --- | --- |
| COc1ccc(-c2nc(SC(C)C(=O)Nc3ccc(NC(C)=O)cc3)n[nH]2)cc1 (stereo unspecified) | inactive | 32.4 |  |
| O=C(Nc1ccc(Cl)cc1)C1CCCC1 | inactive | -15.4 |  |
| COc1ccc2[nH]cc(CCNC(=O)COc3cc(C)cc4oc(=O)cc(C)c34)c2c1 | inactive | -0.087 |  |
| O=C(CNc1cccc(S(=O)(=O)N2CCOCC2)c1)Nc1ccccc1F | inactive | 4.62 |  |
| COc1cccc(C(=O)N2CCN(C(=O)C3COc4ccccc4O3)CC2)c1 (stereo unspecified) | inactive |  |  |
| CCOC(=O)c1ccc(NC(=O)c2nc[nH]c2C(=O)N[C@@H](CC(C)C)C(=O)OC(C)(C)C)cc1 | inactive | -3.92 |  |
| Cc1cccn2c(=O)c3cc(C(=O)NCCc4ccccc4)sc3nc12 | inactive | -15.4 |  |
| COc1ccc2c(COC(=O)CNS(=O)(=O)c3ccc(C)c(C)c3)cc(=O)oc2c1 | inactive |  |  |
| Cc1cc(C)nc(NC(C)(C)C(=O)O)n1 | inactive | 0.119 |  |
| Cc1cccc(NC(=S)N(CCc2ccncc2)C(C)C)c1C | inactive | -1.71 |  |
| Cc1ccc(C2(C)NC(=O)N(CC(=O)Nc3ccc4c(c3)CCC4)C2=O)cc1 (stereo unspecified) | inactive | -12.5 |  |
| O=C(O)C1CC=CCC1C(=O)Nc1ccccc1 (stereo unspecified) | inactive |  |  |
| C[C@H](NC(=O)c1nc[nH]c1C(=O)N[C@@H](C)C(=O)OC(C)(C)C)C(=O)OCc1ccccc1 | inactive | 0.898 |  |
| O=C(O)c1cccc(Nc2ncnc3ccccc23)c1 | 25.9 µM (active) | -4.45 |  |
| CCn1cc(C(=O)N(C)Cc2ccc(OC(F)F)cc2)c(=O)c2ccc(C)nc21 | 18.4 µM (active) | 19.2 |  |
| COc1ccc(NC(=O)c2cccc(NC(=O)c3ccccc3)c2)c(OC)c1 | inactive | -2.85 |  |
| CN(C)S(=O)(=O)N(CCN1CCOCC1)Cc1ccccc1F | 9.2 µM (active) | 6.57 |  |
| COc1ccc(N(CC(=O)NCc2ccccc2OC)S(=O)(=O)c2c(C)nn(C)c2C)cc1 |  |  | 22.2% [at 9.22 µM] (inactive) |
| O=C(O)C1CCC(=O)N1Cc1ccccc1Cl (stereo unspecified) | inactive | -9.84 |  |
| COc1ccc(S(=O)(=O)N2CCCCCC2)cc1C(=O)Nc1ccc(C)cn1 | inactive |  |  |
| CCC(N1CCOC1=O)S(=O)(=O)c1ccc(C)cc1 (stereo unspecified) | 25.9 µM (active) | -15.9 |  |
| CC(C)CN(CC(C)C)S(=O)(=O)N1CCC(C(=O)NCc2ccco2)CC1 | inactive | -10.2 |  |

From PubChem BioAssay AID2685 (National Center for Advancing Translational Sciences (NCATS), 2010)
